The record followed here is PubChem BioAssay.

Activity calls are given as the source filed them.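 Rule for the calls, unless noted: active = NADPH fluorescence slope more negative than the mean of all samples by about 3 SD, 99.7% confidence; inactive = the rest.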

Assay [1] can be described thus: inhibitors of TNFa-induced NFkB p65 translocation, primary screen, imaging, HUVEC, MLSMR starter and 10KST1 sets (AID 438;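 active = inhibition above 20% together with a positive visual image hit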;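 note: compound added about 3h40 before a 20 min TNFalpha stimulation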;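 for inhibition: signal is the nuclear over cytoplasmic p65 intensity ratio per well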). As to conditions: HUVEC TNFa-induced p65 nuclear translocation; cell count: measured here: nuclei count (cytotoxicity indicator), at 2.08 µM; inhibition: at 2 µM, stronger effect = higher value, 0% TNFa-plus-vehicle, 100% no-TNFa wells.
Assay [2] can be described thus: inhibitors of mutant huntingtin aggregation, primary screen, imaging, exon1htt(103Q)mCFP cells, high-content imaging (AID 483;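 active = visual image review flags a hit and inhibition of aggregation exceeds 20%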;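 note: compound exposure lasted 3 days before fixation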;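 for nuclei count: percent of the per-plate median nuclei count of sample wells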). As to conditions: exon1htt(103Q)mCFP cell line, aggregate imaging, at 2 µM; inhibition of aggregation: stronger effect = higher value; nuclei count: measured here: cell count, toxicity.
Assay [3] is described as follows: inhibitors of E-selectin induction by TNFa, primary screen, imaging, HUVEC, immunofluorescence, MLSMR starter and 10KST1 sets (AID 487;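 active = visually confirmed hit in the image check and inhibition above 20%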;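 for inhibition: signal is fraction of cell area covered by stained E-selectin grains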;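 for nuclei count: 100% = median nuclei count of all wells on the same plate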). As to conditions: HUVEC TNFalpha-induced E-selectin immunofluorescence imaging, at 2 µM; inhibition: stronger effect = higher value; nuclei count: measured here: cell number, toxicity.
Assay [4] concerns the target Voltage-gated potassium channel subunit beta-2 (Rattus norvegicus) (UniProt P62483). Kind of assay: KvBeta enzyme negative modulators, primary screen, biochemical, NADPH fluorescence (AID 622;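 active = fluorescence slope higher than the sample average by over 3 SD, cut at about -0.22 in these data, passing the limit was not always enough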;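 note: slope of raw intensity against log time taken from 70 to 1610 s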). As to conditions: recombinant KvBeta, 4-cyanobenzaldehyde reduction, at 10 µM, stronger effect = higher value.
Assay [5] has the same target. The assay can be described thus: KvBeta positive modulators, primary screen, biochemical, NADPH fluorescence (AID 623).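 Note: fluorescence intensity change per second fitted from 20 to 320 s.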 As to conditions: Recombinant KvBeta, NADPH fluorescence decrease slope, 10 min; at 10 µM; stronger effect = lower value.
Assay [6] deals with Alpha-2C adrenergic receptor (Homo sapiens) (UniProt P18825). Kind of assay: modulators of alpha2C/GIRK thallium flux, primary screen, cell-based, HEK293 alpha2C/GIRK1/2 (AID 624;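 active = fluorescence slope after compound addition differing from the mean of all screened samples at 99.7% confidence, in either direction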;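 note: slope of fluorescence ratio to pre-addition baseline per second over 15 to 24 s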). As to conditions: thallium flux BTC fluorescence, at 10 µM, actives lie on both sides.
A short description of assay [7]: inhibitors of Sendai virus-induced IRF3 signaling, primary screen, TLR/RLR signaling modifier project, cell-based, Sendai virus stimulus, luciferase, 10K MLSCN set (AID 602276;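 active = inhibition at or above 50% at 10 µM; inactive = inhibition below 50%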;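 note: firefly luciferase from ISG56 promoter only with Renilla not read in this screen; 0% = Sendai virus plus DMSO and 100% = medium plus DMSO without virus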). As to conditions: HEK293 RL24 IRF3 luciferase reporter, at 10 µM, stronger effect = higher value.
Assay [8] is described as follows: inhibitors of poly I:C-induced TLR3 signaling, primary screen, cell-based, poly I:C stimulus, luciferase, 10K MLSCN set (AID 602277;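 active = inhibition of the reporter signal at or above 50%; inactive = inhibition below 50%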). As to conditions: HEK293-TLR3 RL24 IRF3 luciferase reporter, at 10 µM, stronger effect = higher value.

Chain of Alpha-2C adrenergic receptor (Homo sapiens) (P18825 whole entry, looked up): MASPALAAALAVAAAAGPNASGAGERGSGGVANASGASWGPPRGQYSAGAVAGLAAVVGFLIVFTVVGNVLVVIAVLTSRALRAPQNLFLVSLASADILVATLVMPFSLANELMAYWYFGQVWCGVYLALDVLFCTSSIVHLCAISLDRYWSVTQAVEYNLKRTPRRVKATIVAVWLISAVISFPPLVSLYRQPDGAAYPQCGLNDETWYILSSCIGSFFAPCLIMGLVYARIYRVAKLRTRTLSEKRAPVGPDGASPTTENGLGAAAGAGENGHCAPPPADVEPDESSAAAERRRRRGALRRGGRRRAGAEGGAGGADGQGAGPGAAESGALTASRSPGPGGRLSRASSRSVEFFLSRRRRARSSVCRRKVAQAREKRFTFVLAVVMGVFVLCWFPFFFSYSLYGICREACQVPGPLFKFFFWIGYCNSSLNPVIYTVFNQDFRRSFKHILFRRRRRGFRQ
Chain of Voltage-gated potassium channel subunit beta-2 (Rattus norvegicus) (P62483 whole entry, looked up): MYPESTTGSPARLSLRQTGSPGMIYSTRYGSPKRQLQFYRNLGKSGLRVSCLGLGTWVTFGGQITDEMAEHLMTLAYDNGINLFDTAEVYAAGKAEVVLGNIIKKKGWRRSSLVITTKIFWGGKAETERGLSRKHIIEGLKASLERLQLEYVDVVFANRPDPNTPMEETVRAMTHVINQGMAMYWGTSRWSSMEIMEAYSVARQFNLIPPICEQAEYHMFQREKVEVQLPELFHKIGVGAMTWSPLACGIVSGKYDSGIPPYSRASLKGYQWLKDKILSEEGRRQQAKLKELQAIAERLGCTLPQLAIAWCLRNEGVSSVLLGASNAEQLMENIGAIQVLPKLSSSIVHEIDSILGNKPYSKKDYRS

With `NC(=O)CSc1nnc(-c2cnccn2)n1-c1ccccc1`, the cell count in assay [1] stood at 625. Further, the inhibition was 3.8% (inactive) in assay [1], 19% (inactive) in assay [3], 20.2% (inactive) in assay [7] and 20.8% (inactive) in assay [8]. In assay [2], the inhibition of aggregation was -10.7% (inactive). For the same molecule, the nuclei count in assay [2] was found to be 102%; in assay [3] it was 94.9%. In addition, the fluorescence slope in assay [4] was -0.501 (inactive). Besides, in assay [5], the NADPH fluorescence slope was -4.9e-05 (inactive). In addition, in assay [6], the slope is 0.0054 (inactive).

As to `CC(C)(C)c1cc(NC(=O)c2cc(F)c(F)c(F)c2F)no1`, the cell count in assay [1] was determined as 405. Further, the inhibition was -2.1% (inactive) in assay [1], -96.2% (inactive) in assay [3], -23.2% (inactive) in assay [7] and -90.4% (inactive) in assay [8]. The inhibition of aggregation in assay [2] was -14.9% (inactive). In addition, the nuclei count amounted to 104% in assay [2] and 112% in assay [3]. Moreover, the fluorescence slope in assay [4] was -0.435 (inactive). In addition, the NADPH fluorescence slope in assay [5] was -6.8e-06 (inactive). The slope in assay [6] was 0.00297 (inactive).

`O=C(CSc1nc2ccccc2nc1SCC(=O)N1CCOCC1)N1CCOCC1`: in assay [1], the cell count worked out at 473. Moreover, the inhibition was 7.6% (inactive) in assay [1], -239% (inactive) in assay [3], 9.88% (inactive) in assay [7] and 27.5% (inactive) in assay [8]. Besides, the inhibition of aggregation in assay [2] was 11.3% (inactive). Besides, the nuclei count in assay [2] came to 93.3%; in assay [3], 115%. Besides, in assay [4], the fluorescence slope is -0.354 (inactive). For the same molecule, in assay [5], the NADPH fluorescence slope is -4.2e-05 (inactive). In assay [6], the slope was 0.00548 (inactive).

As to `COc1cccc(-n2c(CNc3ccc(F)cc3)nnc2SCC(N)=O)c1`, the cell count in assay [1] was 475. Also, the inhibition in assay [1] was 1.9% (inactive); in assay [3], -32.3% (inactive); in assay [7] it was 15.9% (inactive); in assay [8] it was 24% (inactive). For the same molecule, the inhibition of aggregation in assay [2] is -17% (inactive). The nuclei count was determined as 113% in assay [2] and 76.1% in assay [3]. In addition, the fluorescence slope in assay [4] was -0.49 (inactive). For the same molecule, the NADPH fluorescence slope in assay [5] is -1.9e-05 (inactive). For the same molecule, the slope in assay [6] is 0.00474 (inactive).

Take `Cc1noc(C)c1C(=O)N1CCN(C(=O)c2sc3cc(Cl)ccc3c2Cl)CC1`: the cell count in assay [1] turned out to be 600. For the same molecule, the inhibition in assay [1] is -5.4% (inactive); in assay [3] it was -78.2% (inactive); in assay [7], 8.91% (inactive); in assay [8], 9.68% (inactive). Also, the inhibition of aggregation in assay [2] was 0.7% (inactive). Also, the nuclei count turned out to be 111% in assay [2] and 100% in assay [3]. In addition, the fluorescence slope in assay [4] is -0.328 (inactive). Also, the NADPH fluorescence slope in assay [5] was -6.4e-05 (inactive). In assay [6], the slope was 0.00474 (inactive).

For the molecule `Cc1cccc(-n2ncc3c(N)ncnc32)c1`, the cell count in assay [1] amounted to 622. Further, the inhibition was 9.1% (inactive) in assay [1], -12.6% (inactive) in assay [3], -20.5% (inactive) in assay [7] and -80.6% (inactive) in assay [8]. Besides, the inhibition of aggregation in assay [2] is -51.6% (inactive). Also, the nuclei count amounted to 6% in assay [2] and 110% in assay [3]. In addition, the fluorescence slope in assay [4] was -0.596 (inactive). For the same molecule, in assay [5], the NADPH fluorescence slope is -2.7e-05 (inactive). Moreover, the slope in assay [6] was 0.0039 (inactive).

For the molecule `Cc1ccc(-c2nnc(SCC(=O)N3CC(C)CC(C)C3)o2)cc1C` (centres undefined), the cell count in assay [1] turned out to be 557. Also, the inhibition was -1.6% (inactive) in assay [1], -32.7% (inactive) in assay [3], -0.246% (inactive) in assay [7] and 9.23% (inactive) in assay [8]. Further, in assay [2], the inhibition of aggregation is 1.6% (inactive). Moreover, the nuclei count in assay [2] stood at 32.1%; in assay [3], 120%. Besides, the fluorescence slope in assay [4] is -0.527 (inactive). In addition, the NADPH fluorescence slope in assay [5] was -4.3e-05 (inactive). Besides, in assay [6], the slope was 0.00676 (inactive).

With `CCN(CC(=O)NCc1cccs1)C(=O)c1cc(S(=O)(=O)N2CCOCC2)ccc1C`, the cell count in assay [1] was 591. Further, the inhibition in assay [1] is -9.6% (inactive); in assay [3], -82.2% (inactive); in assay [7] it was 1.74% (inactive); in assay [8], 27.8% (inactive). The inhibition of aggregation in assay [2] is -22.2% (inactive). Further, the nuclei count in assay [2] amounted to 107%; in assay [3], 136%. For the same molecule, the fluorescence slope in assay [4] is -0.466 (inactive). In assay [5], the NADPH fluorescence slope was -3.7e-05 (inactive). In assay [6], the slope is 0.00388 (inactive).

Regarding `COc1ccc(C2C=C(c3ccccc3)Nc3ncnn32)cc1` (centres undefined), the cell count in assay [1] was 558. Also, the inhibition in assay [1] was -20.9% (inactive); in assay [3], -15.1% (inactive); in assay [7], 5.64% (inactive); in assay [8], -14.5% (inactive). Further, the inhibition of aggregation in assay [2] is -12.6% (inactive). The values for the nuclei count in assay [2] and in assay [3] were 105% and 110%, respectively. For the same molecule, in assay [4], the fluorescence slope was -0.0904 (active). Also, in assay [5], the NADPH fluorescence slope was 4.2e-06 (inactive). Moreover, the slope in assay [6] is 0.00603 (inactive).

Take `CC(C)C(c1nnnn1C1CCCC1)N1CCN(C(=O)c2ccco2)CC1` (centres undefined): the cell count in assay [1] turned out to be 426. Further, the inhibition in assay [1] is 9.7% (inactive); in assay [3], -101% (inactive); in assay [7], -4.43% (inactive); in assay [8] it was 4.27% (inactive). For the same molecule, the inhibition of aggregation in assay [2] was -33.8% (inactive). In addition, the results for the nuclei count in assay [2] and in assay [3] were 67.7% and 115%, respectively. Moreover, the fluorescence slope in assay [4] is -0.566 (inactive). For the same molecule, the NADPH fluorescence slope in assay [5] is -1.1e-05 (inactive). In addition, the slope in assay [6] was 0.00617 (inactive).

Take `COC(=O)c1cc(=O)n(Cc2ccc3c(c2)OCO3)c(=Nc2ccccc2)s1`: the cell count in assay [1] came out at 575. The inhibition in assay [1] is 2.9% (inactive); in assay [3], -30.3% (inactive); in assay [7], 12.2% (inactive); in assay [8] it was 27.1% (inactive). In addition, the inhibition of aggregation in assay [2] is 8.9% (inactive). In addition, the nuclei count in assay [2] stood at 124%; in assay [3] it was 107%. For the same molecule, in assay [4], the fluorescence slope is -0.545 (inactive). For the same molecule, the NADPH fluorescence slope in assay [5] was -3.4e-05 (inactive). Also, the slope in assay [6] was 0.00623 (inactive).

`O=C1CC(c2cccnc2)c2cc3c(cc2N1)OCO3` (centres undefined): in assay [1], the cell count stood at 451. For the same molecule, the inhibition in assay [1] is -1.2% (inactive); in assay [3], -79.3% (inactive); in assay [7], 0.756% (inactive); in assay [8] it was 25% (inactive). Moreover, the inhibition of aggregation in assay [2] was -3.3% (inactive). Besides, the nuclei count in assay [2] stood at 104%; in assay [3], 102%. In addition, in assay [4], the fluorescence slope was -0.527 (inactive). In addition, the NADPH fluorescence slope in assay [5] is -6.9e-06 (inactive). For the same molecule, the slope in assay [6] is 0.00697 (inactive).

Regarding `COc1ccc(S(=O)(=O)Cc2ccc(C(=O)N3CCN(Cc4ccccc4)CC3)o2)cc1`, the cell count in assay [1] amounted to 583. For the same molecule, the inhibition in assay [1] was -4.8% (inactive); in assay [3] it was -37.7% (inactive); in assay [7] it was -3.69% (inactive); in assay [8], 28.9% (inactive). Further, the inhibition of aggregation in assay [2] is 21.6% (inactive). Also, the values for the nuclei count in assay [2] and in assay [3] were 98.6% and 121%, respectively. In addition, in assay [4], the fluorescence slope is -0.588 (inactive). The NADPH fluorescence slope in assay [5] is -1.9e-05 (inactive). In addition, the slope in assay [6] was 0.0068 (inactive).

Consider `CCCCn1c(SCC(=O)NCc2ccccc2)nc2ccc(N3CCOCC3)cc2c1=O`, for which, in assay [1], the cell count came to 372. Besides, the inhibition in assay [1] is 4.3% (inactive); in assay [3], -28% (inactive); in assay [7], -6.72% (inactive); in assay [8], 5.47% (inactive). Besides, the inhibition of aggregation in assay [2] was 10.3% (inactive). The nuclei count was 89% in assay [2] and 110% in assay [3]. Further, the fluorescence slope in assay [4] is -0.351 (inactive). Moreover, in assay [5], the NADPH fluorescence slope was 2.2e-06 (inactive). The slope in assay [6] was 0.00561 (inactive).
